The source made the active and inactive calls. Entries that show only a call come without a potency. Calls follow the shape of the dose curve; as a rule, active = well fitted cell-killing curve with a large enough effect in the repeat runs; inconclusive = weak or mixed curves, or effect the other way; inactive = flat fitted curve, though single readings scatter.
Experiment: qHTS assay to identify small molecule HDAC inhibitors - cell viability counter screen (AID 1259365); also: nearly all actives have a fitted effect of over 50% in size
Conditions: HCT-116 viability, CellTiter-Glo ATP luminescence, 2 h; series mostly up to 92.4 µM
Excerpt: U.S. Tox21 Program National Center for Advancing Translational Sciences [NCATS] NIH Chemical Genomics Center [NCGC] U.S. Environmental Protection Agency [EPA] National Institutes of Environmental Health Sciences [NIEHS] National Toxicology Program [NTP] U.S. Food and Drug Administration [FDA] Tox21 Assay Overview: Histone deacetylases (HDACs) are a group of epigenetic enzymes that regulate gene expression by histone deacetylation. HDACs are capable of introducing epigenetic modifications and such aberrations contribute to the onset and progression of several human diseases, thus making HDACs a popular therapeutic target. For identifying endogenous class I/II HDAC inhibitors a homogenous, luminogenic HDAC I/II cell based assay was used to measure the relative activity of class I and II HDACs from cells. Wild type HCT-116 cells were used to screen Tox21 compound libraries for identifying class I/II HDAC inhibitors.
Tox21 Assay Protocol Summary: HCT-116 cells were dispensed at 1,500 per well in 5uL of culture medium into white solid bottom 1536-well plates (Greiner Bio-One, Monroe, NC) using a Multidrop Combi (Thermo Scientific, Waltham, MA) dispenser. The assay plates were incubated at 37 C and 5% CO2 for an overnight, and then 23nL of compounds dissolved in DMSO and positive control were transferred using a Pintool station (Wako, San Diego, CA). The assay plates were incubated at 37C and 5% CO2 for 2hr. After compound treatment, 4uL of CellTiter-Glo reagent (Promega Corporation, Madison, WI) was added to each well of the assay plates using Flying Reagent Dispenser (FRD, Aurora Discovery, San Diego, CA) and incubated the assay plates at room temperature for 30min. The luminescence signal was quantified using a ViewLux plate reader (Perkin Elmer, Shelton, CT).

Row | Structure (SMILES) | Potency | activity change, negative = cytotoxicity
1 | O=C(OCCCCCCOC(=O)c1ccccc1)c1ccccc1 | inactive | –
2 | Cc1oc2c(NC(=O)c3c(Cl)cccc3Cl)cccc2c1C(C)(C)O | inactive | –
3 | O[C@@H](COc1cccc2ncccc12)CN1CCN(C2c3ccccc3[C@@H]3[C@H](c4ccccc42)C3(F)F)CC1 (stereo not given in full) | inactive | –
4 | C#Cc1cccc(Nc2ncnc3cc(OCCOC)c(OCCOC)cc23)c1 | inactive | –
5 | C=C(C)C(=O)OCCO | inactive | –
6 | CN(C)CCCN1c2ccccc2Sc2ccccc21 | inactive | –
7 | CO[C@@H]1[C@H](OC(=O)/C=C/C=C/C=C/C=C/C(=O)O)CC[C@]2(CO2)[C@H]1[C@@]1(C)O[C@@H]1CC=C(C)C | inactive | –
8 | CCC(Cl)CCC(Cl)C(Cl)CC(Cl)C(Cl)C(Cl)CCl (stereo not given) | inactive | –
9 | C[C@H]1C[C@H]2[C@@H]3CCC4=CC(=O)C=C[C@]4(C)[C@@]3(Cl)[C@@H](O)C[C@]2(C)[C@@]1(O)C(=O)CO | inactive | –
10 | O=C1C(O)=C(O)C(=O)C(O)=C1O | inactive | –
11 | CCOC(=O)C(=O)CCc1ccccc1 | inactive | –
12 | COc1ccc(C(=O)N2CCN(CC(=O)N3CCOCC3)CC2)cc1 | inactive | –
13 | NC(N)=NCCC[C@H](N)C(=O)O | – | 4.6% [at 8.39 µM] (inactive)
14 | C[C@@H](c1ncncc1F)C(O)(Cn1cncn1)c1ccc(F)cc1F (stereo not given in full) | inactive | –
15 | CC(C)(CO)[N+](=O)[O-] | inactive | –
16 | CC(C)=CCC/C(C)=C/CC/C(C)=C/CO | inactive | –
17 | CCC(C)(C)CC | inactive | –
18 | CCCCCCc1ccc(-c2ccc(C#N)cc2)cc1 | inactive | –
19 | O=C1OC(CN2CCOCC2)CN1/N=C/c1ccc([N+](=O)[O-])o1 (stereo not given) | inactive | –
20 | C[Si](C)(CCCN)O[Si](C)(C)CCCN | inactive | –

Row | Structure (SMILES) | Potency | activity change, negative = cytotoxicity
21 | CC/C=C\CCOC(=O)CC | inactive | –
22 | Cc1cc(N)c2cc(NC(=O)Nc3ccc4nc(C)cc(N)c4c3)ccc2n1 | inactive | –
23 | O=C(O)CNCC(=O)O | – | -5.53% [at 8.39 µM] (inactive)
24 | CC(=O)c1ccc2c(c1)N(CCCN(C)C)c1ccccc1S2 | inactive | –
25 | O=C(O)c1ccc(S(=O)(=O)O)cc1C(=O)O | inactive | –
26 | O=C(O)C1(C(=O)O)CCC1.[NH2-].[NH2-].[Pt+2] | inactive | –
27 | CN(C)c1ccc(/C=C/c2ccc([N+](=O)[O-])cc2)cc1 | – | -0.457% [at 8.39 µM] (inactive)
28 | Nc1cccc([N+](=O)[O-])c1 | inactive | –
29 | CCO[C@H](Cc1ccc(OCCc2ccc(OS(C)(=O)=O)cc2)cc1)C(=O)O | inactive | –
30 | C/C(=C(\CCOP(=O)(O)O)SC(=O)c1ccccc1)N(C=O)Cc1cnc(C)nc1N | – | 6.82% [at 8.39 µM] (inactive)
31 | C[N+](C)(C)CCOC(=O)CCC(=O)OCC[N+](C)(C)C | inactive | –
32 | Nc1ccccc1S(=O)(=O)c1ccccc1 | inactive | –
33 | CCCCCCCCCCCCCCCCCCOS(=O)(=O)O | inactive | –
34 | COc1ccc(C)cc1[N+](=O)[O-] | inactive | –
35 | CCCCCCCCCCCc1ccccc1 | inactive | –
36 | C=CCOc1ccccc1OCC(O)CNC(C)C (stereo not given) | inactive | –
37 | CN(Cc1ccc(C(C)(C)C)cc1)Cc1cccc2ccccc12 | inactive | –
38 | CCOC(=O)Cc1cccc2ccccc12 | inactive | –
39 | CCCCC(=O)OCC(=O)[C@H]1[C@H](C)C[C@H]2[C@@H]3C[C@H](F)C4=CC(=O)C=C[C@]4(C)[C@@]3(F)[C@@H](O)C[C@@]21C | inactive | –
40 | CCCCCCCCO[C@@H]1O[C@H](CO)[C@@H](O)[C@H](O)[C@H]1O | inactive | –

Reference: PubChem BioAssay (Tox21)
